Compound activity from PubChem BioAssay.
This excerpt belongs to a sample that is enriched for hits.
Pf Dd2 growth: qHTS Primary assay for Inhibitors of Plasmodium falciparum Dd2 growth in vitro | P. falciparum Dd2 growth, SYBR Green, 72 h | Potency, µM (series often up to 28.9 µM), most hits filed as inhibitors | 120,000 tested, 4.3% active | AID 1347417, 2020; active = well fitted inhibition curve with a large enough effect; also: nearly all actives have a fitted effect of over 65% in size
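Readout: SYBR Green fluorescence, 485 nm excitation, 535 nm emission, after ~16 h lysis at 37C. Before that, Dd2-infected red cells (2.5% hematocrit) grew 72 h with compound, 29 uM top final concentration.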
Large screens that a line does not name were inactive.

O=C(Nc1ccccc1)c1cnc2c(c1)N(C(=O)Cc1ccc(O)cc1)CCC2	none
CCc1ccc2c(c1)c(=O)c(S(=O)(=O)c1ccc(Cl)cc1)cn2CC	none
O=C1NCCCCCCN(C(=O)c2ccncc2)[C@H]2CCCC[C@@H]12	none
COc1cc(C2c3c(-c4ccccc4O)n[nH]c3C(=O)N2CCO)ccc1OCc1ccccc1 (stereo not given)	Pf Dd2 growth 11µM
CCc1ccc(NC(=O)CN2C(=O)C3(SCC(=O)N3c3ccccc3)c3ccccc32)cc1 (stereo not given)	Pf Dd2 growth 11µM
CCNC(=O)NCC1c2cc(OC)c(OC)cc2CCN1C(=O)Nc1ccccc1OC (stereo not given)	none
COc1ccc(-c2cnc([C@@H]3COCCN3Cc3csnn3)[nH]2)cc1	none
O=c1n(CC2CC2)nc2n1CCN(Cc1ccc3[nH]ccc3c1)CC2	none
O=C1CCN(S(=O)(=O)c2ccccc2)CCCN(C(=O)c2cccs2)CCN1	none
CN1C(=O)CCCCC1C(=O)N1CCCC1 (stereo not given)	none
c1ccc(Nc2cc3c(cn2)CN(Cc2ncc[nH]2)CCN3)cc1	none
COc1ccc(NC(=O)[C@@H]2C[C@@H](c3ccc(F)cc3)N([S+](=O)([O-])c3ccccc3)C2)cc1	Pf Dd2 growth 8.91µM
N#Cc1cccc(NC(=O)N2CCc3nc4cc[nH]n4c(=O)c3C2)c1	none
Cc1ccccc1NC(=O)c1c(NC(=O)c2ccncc2)sc2c1CCC(C(C)(C)C)C2 (stereo not given)	Pf Dd2 growth 5.6µM
Cc1ccc(S(=O)(=O)c2cn(Cc3ccccc3)c3cc(N4CCCCC4)c(F)cc3c2=O)cc1	none
COc1ccc(C(=O)N2CCC3(CC2)C(OC)CN3c2cccc(F)c2)c(OC)c1 (stereo not given)	none
COc1cccc(C(=O)Nc2ccc(NC(=O)c3ccc(C(C)(C)C)cc3)cc2)c1	none
COc1ccc(CNC(=O)c2cc3cn(C4CC4)cc3s2)cc1OC	none
C#CCN(C)Cc1nc(C2(O)CCN(C(=O)Cc3ccccc3)CC2)cs1	none
Cc1cccc(C(=O)Nc2sc3c(c2C(=O)Nc2ccccc2)CCC3)c1	none
CC(=O)Nc1ccc(NC(=O)CN2C(=O)NC3(CCC(C(C)(C)C)CC3)C2=O)cc1 (stereo not given)	none
COc1ccc(-c2ccccc2NC(=O)C2CCCN(Cc3cnc(SC)nc3)C2)cc1 (stereo not given)	none
COCC(=O)N1CCC2(CC1)OC(=O)N(Cc1cccnc1)C2(C)c1ccccc1 (stereo not given)	none
COCC1CN(C2CCC2)CC12CCN(C(=O)Cc1ccccc1OC)CC2 (stereo not given)	Pf Dd2 growth 13µM
CCCCn1cc(S(=O)(=O)c2cc(C)ccc2C)c(=O)c2cc(F)c(N3CCC(C)CC3)cc21	none
CN(Cc1cccnc1)c1ccc2ncc(Nc3ccc4c(c3)OCO4)n2n1	Pf Dd2 growth 7.9µM
CCOC(=O)C1CCN(C(=O)C2CCc3nc(N4CCN(C(C)=O)CC4)sc3C2)CC1 (stereo not given)	none
Cc1cccc(S(=O)(=O)c2cn(Cc3ccccc3)c3cc(N4CCC(C)CC4)c(F)cc3c2=O)c1	Pf Dd2 growth 10µM
Cc1cc(C(=O)NCCCOC(C)C)c2c(C3CCNCC3)noc2n1	none
NC(=O)C1CCN(CC[C@H]2CN(C(=O)Cc3ccccc3)CC[C@H]2CC(=O)O)CC1	none
COc1ccc(-c2ccc3nnc(CNC(=O)c4cccc(OC)c4)n3n2)cc1	none
CCN1c2cc(C(=O)N3CCN(c4ccccc4F)CC3)ccc2C(=O)N2CCCCC21 (stereo not given)	none
COc1cccc(CNC(=O)[C@@H]2C[C@@H](O)CN2C2CCN(C(=O)c3nccc4ccccc34)CC2)c1	none
O=C(NC1CCCC1)c1ccc2c(c1)N(Cc1ccc(F)cc1)C(=O)c1ccccc1S2	none
COc1ccc(CCN(C)C(=O)CC(c2cccc(F)c2)c2cn(C)c3ccccc23)cc1OC (stereo not given)	Pf Dd2 growth 2µM
CS(=O)(=O)N1CCC(C2CCN(Cc3ccc(Br)o3)C2)CC1 (stereo not given)	Pf Dd2 growth 4.5µM
CCCN(CC1CCOC1)C(=O)NCc1ccco1 (stereo not given)	none
CCCn1nc(C)c2c1NC(=O)CC2c1ccc(OCC(N)=O)c(OC)c1 (stereo not given)	none
COc1ccccc1CN1CCC2(CC1)COCCN2C(=O)OCc1ccccc1	none
COc1ccc(CC(=O)N[C@H]2CCOC[C@H]2C2CCOCC2)c(OC)c1	none
Cc1cc(C)cc(NC(=O)C2CCCN2S(=O)(=O)c2ccc3nc(-c4ccccc4)[nH]c3c2)c1 (stereo not given)	none
N#Cc1cccnc1N1CCN(Cc2ccc(F)c(F)c2)C(CCO)C1 (stereo not given)	none
CC(=O)N1CCC(C(=O)N[C@@H]2COCC[C@@H]2OCc2ccccc2)CC1	none
O=C(NCC1CCCO1)N1CC(c2nc(CCOCC3CCCC3)no2)C1 (stereo not given)	none
O=[S+]1([O-])NC2(CCN(CC3CCCCC3)C2)CNc2ccccc21 (stereo not given)	none
COCCO[C@H]1C(=O)N(C2CCN(C(=O)c3ccncc3)CC2)[C@H]1c1ccncc1	none
O=C1c2[nH]nc(-c3ccccc3O)c2C(c2ccccc2F)N1Cc1ccncc1 (stereo not given)	none
Cc1ccc(-c2nc3ccccn3c2Nc2ccc3c(c2)OCCO3)o1	none
CCc1cccc(NC(=O)c2oc3ccc4c(c3c2C)C(=O)CC(C)(C)O4)c1	Pf Dd2 growth 10µM
O=c1oc2c3c(ccc2c2ccccc12)OCN(Cc1ccc(Cl)cc1)C3	Pf Dd2 growth 10µM
CC(=O)Nc1ccc(CN2CCN3C(=O)N(Cc4ccccc4)C[C@H]3C2)cc1	none
COc1ccccc1CN1CCC2(CC1)Cc1ccccc1CNC2=O	none
Cc1noc([C@@H]2CN(C(=O)CCc3ccccc3)C[C@H]2CO)n1	none
Cc1ccc(-n2c(=O)c3cccnc3n2CC(=O)NCc2ccc(Cl)cc2)cc1	none
O=C(CN1C(=O)NC2(CCOCC2)C1=O)NC1CCc2ccccc21 (stereo not given)	none
Cc1cc2ncc(C(=O)NCc3cccc(F)c3)cn2n1	none
Cc1[nH]c2ccccc2c1CN1CCc2nc(N3CCOCC3)[nH]c(=O)c2CC1	none
Cn1ncc2c(C(=O)NCc3cccnc3)cc(-c3ccc(Cl)nc3)nc21	none
CN(c1ccccc1)c1ccc2nnc(-c3cc(C(=O)Nc4ccn(C)n4)ccn3)n2n1	none
CC1=C(c2ccc(C)c(C)c2)S(=O)(=O)N=C1N1CCC(C(=O)Nc2ccc(Cl)cc2)CC1	none
CN(C)C[C@H]1O[C@@H](CO)[C@@H](O)[C@H]1N1CCN(c2ccc(F)cc2)CC1	none
Cc1ccccc1Cc1noc(-c2nc(-c3ccc4c(c3)OCO4)no2)n1	none
O=C1c2oc3ccccc3c(=O)c2C(c2cccc(O)c2)N1Cc1ccc(F)cc1 (stereo not given)	Pf Dd2 growth 14µM
Cc1ccc(CN2C(=O)[C@@H]3C[C@@H](O)CN3C3(CN(Cc4ccc(C#N)cc4)C3)C2=O)o1	none
Cc1ccc(CNC(=O)c2cc3cn(C(C)C)cc3s2)o1	none
c1ccc(Cn2cnnc2CC2CCNCC2)cc1	none
Cc1cc(C(=O)Nc2ccc([C@H]3OCC(=O)N(CC(=O)N(C)C)[C@@H]3CO)cc2)n(C)n1	none
CCC(CC)NC(=O)CC1CCCN(c2cnn(CC3CC3)c(=O)c2)C1 (stereo not given)	none
O=C(Nc1ccc2c(c1)CN(Cc1ccc(Cl)cc1)C(=O)CO2)c1ccccc1	none
CCOC(=O)c1ccc(NC(=O)c2ccc3c(c2)N(CC)C2CCCCN2C3=O)cc1 (stereo not given)	none
O=C1CC(c2ccccc2)N(Cc2ccncc2)CCCN(CC2CCCCC2)CCN1 (stereo not given)	Pf Dd2 growth 3.16µM
CC(C)(C)n1ccc(C(=O)N2CCN(c3cccc(Cl)c3)C(=O)C2)c1	none
O=C(O)CCc1cc2n(n1)CCN(C(=O)c1ccccc1-n1cccc1)C2	none
O=C(Nc1ccc([C@@H](O)[C@H]2COCC(=O)N2Cc2ccc(F)cc2)cc1)c1ccccc1	none
CCOc1ccc2c(c1)c(=O)c(S(=O)(=O)c1ccc(CC)cc1)cn2Cc1cccc(Cl)c1	Pf Dd2 growth 10µM
CC(=O)NC1(C)CCN(Cc2ccc(-c3ccc4c(ccn4C)c3)cc2)C1 (stereo not given)	Pf Dd2 growth 10µM
